About 1,100 (52%) of roughly 2,100 compounds were called active. About 29% were inconclusive and are not listed. Calls follow the shape of the dose curve; as a rule, active = well fitted inhibition curve with a large enough effect; inconclusive = small, poorly fitted or top-dose-only effect; inactive = no such curve, though single readings can be large or run the other way. So high a share suggests a set chosen from earlier hits. Some of the results follow.
The compounds below were run against DNA dC->dU-editing enzyme APOBEC-3F (Homo sapiens) (UniProt Q8IUX4) (assay: qHTS for inhibitors of Vif-A3F interactions: Cherry picks counterscreen). Conditions: HeLa A3F-eYFP/Vif cells, eYFP fluorescence, 24 h; series mostly up to 46.1 µM; activity, negative = inhibitor: at the top concentration.
Text: The recent discovery and characterization of host restriction factors, which provide a potent defense to invading retroviruses, has provided new targets for antiviral drug development. APOBEC3G (A3G) and APOBEC3F (A3F) are potent cytidine deaminases that block HIV-1 replication; HIV-1 expresses the Vif protein, which counteracts A3G and A3F by binding to them and inducing their proteasomal degradation. The Vif-A3G and Vif-A3F interactions provide two potential targets for development of small molecules which can interfere with the ability of Vif to degrade A3G or A3F. […] To identify inhibitors that can interfere with Vif mediated degradation of A3G and A3F, we have developed Hela cell lines that stably express A3G or A3F tagged with eYFP at the C-terminal end (A3G-eYFP or A3F-eYFP, respectively) and Vif. In the absence of an inhibitor, Vif induces degradation of A3G-eYFP and A3F-eYFP, and the cells are not fluorescent. In the presence of an inhibitor, it is expected that Vif will be unable to degrade A3G-eYFP and/or A3F-eYFP, resulting in an increase in yellow fluorescence. In this counterscreen assay, Vif A3F was screened against the cherry picks ordered from the MLSMR. NIH Chemical Genomics Center [NCGC] NIH Molecular Libraries Probe Centers Network [MLPCN] MLPCN Grant: MH093245 Assay Submitter (PI): Vinay Pathak, National Cancer Institute
A3F-Vif cells were harvested from T225 flask and resuspended in phenol free OPTI-MEM medium with 5% FBS. Then 5 uL of 140,000 cells/mL resuspended cells was dispensed into each well of low base Aurora COC 1,536-well plates (black walled, clear bottom) using a Multidrop Combi dispenser. After overnight culture at 37 deg C with 5% CO2, a total of 23 nL of compounds at 5 selected concentrations from the NPC or positive control (2 mM stock of MG132) in DMSO was transferred to each well of the assay plate using a pintool (Kalypsys, San Diego, CA), and the plates were further incubated at 37 deg C with 5% CO2 for 24 hours. After that, the plates were measured on Acumen Explorer (TTP Lab Tech). The fluorescence was detected by 488 nm/Ex and […].
% is scaled to controls: 0 for no effect and ±100 for the full control effect; potency is read from the fitted curve at half-maximal effect.
Also: nearly all actives have a fitted effect of over 65% in size.

Sequence of DNA dC->dU-editing enzyme APOBEC-3F (Homo sapiens) (Q8IUX4 whole entry, looked up): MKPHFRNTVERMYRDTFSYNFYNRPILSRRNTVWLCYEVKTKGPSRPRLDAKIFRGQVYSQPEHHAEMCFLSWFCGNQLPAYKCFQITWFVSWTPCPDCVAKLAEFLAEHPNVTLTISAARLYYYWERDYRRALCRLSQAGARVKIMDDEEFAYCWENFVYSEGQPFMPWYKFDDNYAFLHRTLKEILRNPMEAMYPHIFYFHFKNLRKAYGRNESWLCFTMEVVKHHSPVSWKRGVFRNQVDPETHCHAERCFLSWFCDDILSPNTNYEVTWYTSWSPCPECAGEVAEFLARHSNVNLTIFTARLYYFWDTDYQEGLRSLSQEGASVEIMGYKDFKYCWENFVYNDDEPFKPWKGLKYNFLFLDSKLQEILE

Compound	Potency	activity, negative = inhibitor
COCCCNC(=O)c1c(NC(=O)c2ccco2)n(Cc2ccccc2)c2nc3ccccc3nc12	–	-8.65% [at 36.9 µM] (inactive)
CN(C)c1ccc(C(=O)c2ccc(N(C)C)cc2)cc1	0.994 µM (active)	–
CCN(CC)c1ccc(N=Cc2c(O)n(CCC3=CCCCC3)c(=O)[nH]c2=O)cc1	16.4 µM (active)	–
CCCCn1c(O)c(C(=O)/C=C/c2c[nH]c3ccccc23)c(=O)[nH]c1=O	17.7 µM (active)	–
CC(=O)O[C@@]12CO[C@@H]1C[C@H](OC1OCC(O)C(O)C1O)[C@@]1(C)C(=O)[C@H](O)C3=C(C)[C@@H](OC(=O)[C@H](O)[C@@H](NC(=O)c4ccccc4)c4ccccc4)C[C@@](O)([C@@H](OC(=O)c4ccccc4)C12)C3(C)C (some centres not stated)	4.44 µM (active)	–
COc1ccc(-n2cnc3cc(C(=O)N4CCC5(CC4)OCCO5)ccc32)cc1	17.7 µM (active)	–
COCCCn1c(=O)/c(=C\c2ccccc2OC(F)F)s/c1=C(/C#N)C(=O)NCCOC	18.4 µM (active)	–
Cc1cccc(-n2c(/C=C/c3ccc([N+](=O)[O-])o3)nc3ccccc3c2=O)c1	8.2 µM (active)	–
CN1C(=O)/C(=C\c2ccc(N3CCCCC3)o2)C(=O)NC1=S	17.7 µM (active)	–
CC(=O)OC1C2(CC3N4C(=O)C5(CO)SSC4(CC31O)C(=O)N5C)OC(C)C(C)(C)C2=O (configuration not stated)	3.53 µM (active)	–
CCN(CC)c1ccc(C=C2C(=O)N(C)C(=S)N(C)C2=O)o1	0.314 µM (active)	–
NC(=Nc1ccccc1)NN=Cc1c[nH]c2ccccc12	3.14 µM (active)	–
C=C1C(=O)OC2C1CCC(C)C1(O)C=CC(=O)C21C (configuration not stated)	5.59 µM (active)	–
O=c1[nH]c(=O)n(Cc2ccccc2Cl)c(O)c1/C=C1/C=CC=N1	18.4 µM (active)	–
Cc1ccc(N2C(=O)NC(=O)/C(=C\C=C\c3ccco3)C2=O)cc1C	5.8 µM (active)	–
CCN(CC)c1ccc(/C=C2\C(=O)NC(=S)N(c3ccc(OC)cc3OC)C2=O)o1	23.1 µM (active)	–
CCOc1ccc(CNC(=O)c2cccc(Nc3nc4ccccc4n4nnnc34)c2)cc1OC	16.4 µM (active)	–
CN1C(=O)C(=Cc2ccc(N3CCCCC3)o2)C(=O)N(C)C1=S	3.66 µM (active)	–
O=c1c2ccccc2nc(/C=C/c2ccc([N+](=O)[O-])o2)n1-c1ccc(O)cc1	11.2 µM (active)	–
O=Cc1c(C(=O)O)n(Cc2ccc(Cl)cc2)c2ccccc12	13 µM (active)	–
CN1C(=O)C(=Cc2ccc(N3CCOCC3)o2)C(=O)N(C)C1=S	8.2 µM (active)	–

Compound	Potency	activity, negative = inhibitor
CCN(CC)c1ccc(N=Cc2c(O)n(Cc3ccccc3)c(=O)[nH]c2=O)cc1	20.6 µM (active)	–
COC(=O)C1=C(C)N(Cc2ccco2)C(=O)/C1=C\c1ccc(N(C)C)cc1	6.51 µM (active)	–
CC(=O)Nc1cccc(-c2ccnc3c2CC(C(=O)NCc2ccco2)O3)c1 (configuration not stated)	4.44 µM (active)	–
CCC(C)N1C(=O)/C(=C\c2ccc(N3CCCCCC3)cc2)C(=O)NC1=S (configuration not stated)	–	-21.5% (inactive)
O=C1NC(=O)N(c2ccc3c(c2)OCO3)C(=O)/C1=C/c1ccc(N2CCCCC2)o1	20.6 µM (active)	–
CN1C(=O)C(=Cc2ccc(N3CCOCC3)o2)C(=O)N(C)C1=O	6.51 µM (active)	–
CCCCn1c(O)c(/C=C2/C=CC=N2)c(=O)[nH]c1=O	12.5 µM (active)	–
CC/C(=N\NC(=O)c1ccccc1O)c1c(O)n(Cc2ccccc2)c(=O)[nH]c1=O	18.4 µM (active)	–
O=C1NC(=O)N(Cc2ccc(F)cc2)C(=O)/C1=C\C=C\c1ccco1	23.1 µM (active)	–
Cc1c(Cl)cccc1NC(=O)c1oc2ccc(S(=O)(=O)N3CCC4(CC3)OCCO4)cc2c1C	16.4 µM (active)	–
CCCCNC(=O)/C(C#N)=c1\s/c(=C\c2ccccc2OC(F)F)c(=O)n1CCCOC	9.2 µM (active)	–
CN1C(=O)/C(=C/c2ccc(N3CCCCCC3)o2)C(=O)NC1=S	4.44 µM (active)	–
Cc1cccc(-n2c(O)c(/C=C/C=Nc3ccccc3)c(=O)[nH]c2=O)c1	4.61 µM (active)	–
CN1CCN(c2ccc(/C=C3\C(=O)NC(=S)N(c4cccc(Br)c4)C3=O)o2)CC1	23.1 µM (active)	–
CCN(CC)c1ccc(/C=C2\C(=O)NC(=S)N(C)C2=O)o1	0.559 µM (active)	–
CCN(CC)c1ccc2c(cc1=O)[C@@H](NC)CCc1cc(OC)c(OC)c(OC)c1-2	1.4 µM (active)	–
Cn1cccc1/C=C1\C(=O)NC(=O)N(Cc2ccccc2Cl)C1=O	13 µM (active)	–
CC(C)c1ccc(N2C(=O)NC(=O)/C(=C/C=C/c3ccco3)C2=O)cc1	14 µM (active)	–
N#CC1=C(N)Oc2c(c(=O)sc3ccccc23)C1c1cccnc1 (configuration not stated)	3.14 µM (active)	–
Nc1ccc2c3c(cccc13)-c1ccccc1-2	4.61 µM (active)	–
O=[N+]([O-])c1ccc(N2CCOCC2)c2c1no[n+]2[O-]	15.8 µM (active)	–

Compound	Potency	activity, negative = inhibitor
Cc1cc(N(CCCl)CCCl)ccc1C=Cc1ccncn1	16.4 µM (active)	–
O=C1NC(=S)SC1=Cc1ccc(N(CCCl)CCCl)cc1	17.7 µM (active)	–
COc1ccc(-n2c(/C=C/c3ccc(O)c(OC)c3)nc3ccccc3c2=O)cc1	16.4 µM (active)	–
Cc1cc(N2CCCC2)ccc1C=C(C#N)C#N	20.6 µM (active)	–
Cc1ccccc1-n1c(/C=C/c2ccc(N(C)C)cc2)nc2ccccc2c1=O	4.11 µM (active)	–
Cc1cc(/C=C2\C(=O)NC(=O)N(c3ccc(Br)cc3)C2=O)c(C)n1C	–	-29.9% [at 36.9 µM] (inactive)
Cc1cccc(CN2CCCC(C(=O)c3cccc(OC(C)C)c3)C2)n1 (configuration not stated)	–	24.3% (inactive)
COc1ccc(-c2ccc(OC)c(OC)c2OC)cc1	3.96 µM (active)	–
O=C1NC(=O)N(c2ccc3c(c2)OCO3)C(=O)/C1=C\c1ccc(N2CCCCC2)o1	18.4 µM (active)	–
CC(C)c1ccc(N2C(=O)NC(=O)/C(=C\C=C\c3ccco3)C2=O)cc1	17.7 µM (active)	–
COc1ccccc1-n1c(/C=C/c2ccc(O)cc2)nc2ccccc2c1=O	–	38.4% (inactive)
CN(C)c1ccc(/C=C/C=C2/C(=O)NC(=O)N(c3ccccc3)C2=O)cc1	23.1 µM (active)	–
Cc1cccc(-n2c(/C=C/c3c(C)[nH]c4ccccc34)nc3ccccc3c2=O)c1	18.4 µM (active)	–
COc1cc(C2C(C#N)=C(N)Oc3cc(O)ccc32)cc(OC)c1OC (configuration not stated)	3.53 µM (active)	–
CN1/C(=C\C=C2C(=O)NC(=O)NC2=O)C(C)(C)c2ccccc21	4.11 µM (active)	–
CCS(=O)(=O)N1N=C(c2cccc(NS(C)(=O)=O)c2)CC1c1ccccc1 (configuration not stated)	23.1 µM (active)	–
O=c1[nH]c(CN2CC=C(c3ccccc3)CC2)nc2scc(-c3ccccc3)c12	18.4 µM (active)	–
COc1cccc(C2=CC(c3cc(Br)ccc3F)n3nnnc3N2)c1 (configuration not stated)	1.46 µM (active)	–
C=CCn1c(O)c(C(C)=Nc2ccc(N(CC)CC)cc2)c(=O)[nH]c1=O	11.2 µM (active)	–
CC1=CC(=Cc2sc3ccccc3[n+]2C)C=C(C)O1	10.3 µM (active)	–

Source: PubChem BioAssay AID651815 (National Center for Advancing Translational Sciences (NCATS), 2012)
